Results: PubChem BioAssay AID687014 (The Scripps Research Institute Molecular Screening Center, 2013)
In all, about 370,000 compounds went through this assay and about 6,800 (1.8%) were called active. This is one part of a sample in which actives are shown more often than they occur.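 The calls were made as follows: active = activation above a cutoff set at the mean of all screened compounds plus 3 SD (cut at about 10% in these data); inactive = the rest.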

These compounds were tested on Nuclear hormone receptor DAF-12 (Heterodera glycines), GAL4 fusion (assay: hgDAF-12 GAL4 fusion reporter activation – cell-based, luminescence, HEK293, UAS-luciferase, primary screen (AID 687014;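 also: 0% = DMSO wells and 100% = sodium butyrate wells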)). Details: HEK293 GAL4-hgDAF12 UAS-luciferase reporter, agonist luminescence; at 6.8 µM; hits give high values; normalized to butyrate control.

SMILES	activation
CCc1c(C)c2c(C)[nH]nc2oc1=O	-1.18% (inactive)
CC12CCC(C(=O)N3CCN(c4ncccn4)CC3)(c3nc4ccccc4nc31)C2(C)C (stereo unspecified)	-2.77% (inactive)
CCN1C(=O)N[C@@H]2C[C@H](C(=O)N3CCCC3)[C@H](C)[C@H](c3ccccc3)C[C@@H]21	5.37% (inactive)
O=C(Nc1ccccc1)Nc1nnc(COc2ccccc2F)s1	-2.63% (inactive)
COc1cccc(N(C)C(=O)[C@@H](C)[C@@H](O)c2ccc3ccccc3c2)c1	-0.12% (inactive)
COc1ccccc1NC(=O)C(C)OC(=O)c1ccc(-n2cnnn2)cc1 (stereo unspecified)	-3.02% (inactive)
O=C(NN=Cc1ccco1)C(=O)Nc1ccc(Cl)c([N+](=O)[O-])c1	-2.99% (inactive)
CC(=O)NC(c1cccc(F)c1)c1nc(-c2cccc(F)c2)cs1 (stereo unspecified)	1.2% (inactive)
O=C(COC(=O)c1cc(=O)[nH]c2ccccc12)NCc1cccc(Cl)c1	0.1% (inactive)
CC(=O)c1cc(C#N)c(SCC(=O)Nc2nccs2)nc1C	8.08% (inactive)
COC(=O)c1ccc(N2CCOCC2)c(NC(=O)c2ccc3c(c2)OCCO3)c1	0.79% (inactive)
CC1(C)N=C(N)NC(Nc2ccc(Cl)cc2)=N1	-2.03% (inactive)
CC(C)Nc1nnc(SCC(=O)c2c[nH]c3ccccc23)s1	-0.17% (inactive)
Cc1ccc(S(=O)(=O)NCc2cn3ccsc3n2)c(C)c1	-0.36% (inactive)
C/C(=N\Nc1ccc(Cl)nn1)c1ccccc1O	1.05% (inactive)
Cc1ccc(N)cc1CN1CCN(c2ncc(Cc3ccccc3)cn2)CC1	0.77% (inactive)
Cc1ccccc1Nc1nc(-c2cccnc2)cs1	17.6% (active)
COC(=O)C1=C(C(=O)OC)C2C=C(C(C)C)C1C(=O)C2(C)O (stereo unspecified)	2.89% (inactive)
CCC1CCc2c(sc(NC(C)=O)c2C#N)C1 (stereo unspecified)	-1.78% (inactive)
CC(C)c1cc(C(N)=O)c(NC(=O)c2cccc(COc3ccc(Br)cc3)c2)s1	16.6% (active)
CS(=O)(=O)N1CCC(C(=O)N2CCN(c3ccccc3)CC2)CC1	-2.01% (inactive)
COC(=O)Cc1nnn2c1[C@H](C)[C@H](c1ccccc1Br)OCC2	-0.72% (inactive)

SMILES	activation
COc1ccc(/C=N/NC(=O)Cn2cc(C(F)(F)F)ccc2=O)cc1	-5.01% (inactive)
CSCC[C@H](NC(=O)OC(C)(C)C)C(=O)N/N=C/c1cc2ccc(C)cc2nc1Cl	-1.8% (inactive)
CC1(c2nnc(-c3ccncc3)o2)CC(c2cccnc2)=NO1 (stereo unspecified)	3.68% (inactive)
O/N=C(\c1ccc2c(c1)OCCO2)C1CCCCC1	-1.1% (inactive)
O=C(NCc1cccc(CNC(=O)Nc2cccc(O)c2)c1)Nc1cccc(O)c1	-0.42% (inactive)
O=C(C(NS(=O)(=O)c1cccc2nsnc12)c1ccccc1)N1CCN(c2ccccc2)CC1 (stereo unspecified)	0.47% (inactive)
O=C(N/N=C/c1ccsc1)c1cc(O)cc(O)c1	2.1% (inactive)
COc1ccc(N2CCN(CCNS(=O)(=O)c3ccc([N+](=O)[O-])cc3)CC2)cc1	-4.01% (inactive)
O=S1(=O)c2c(NCc3ccco3)cccc2Oc2ccccc2CN1Cc1cn(Cc2cccc(C(F)(F)F)c2)nn1	-3.4% (inactive)
CCOC(=O)C1CSCCS(=O)(=O)N1Cc1ccc(Cl)cc1 (stereo unspecified)	-2.53% (inactive)
CN1CCN(CCNC(=O)Nc2ccccc2[N+](=O)[O-])CC1	0.56% (inactive)
Cc1ccoc1C(=O)Nc1cccc(Oc2ccccc2)c1	11.7% (active)
CCCCCCCCN1C(=O)[C@@H](CC(=O)NCc2ccccc2)C[C@@]2(C(=O)OC)C1=C[C@H](C(C)(C)C)O[C@@H]2C	-1.53% (inactive)
COc1ccc(OC)c(CNC(=O)CCc2nc(-c3cccs3)no2)c1	-2.24% (inactive)
O=C(/C=C/c1ccc2c(c1)OCCO2)c1ccc(O)cc1	11.8% (active)
COc1ccc(NC(=O)N(C)C[C@@H]2OCCCC[C@@H](C)Oc3ccc(NC(=O)NC4CCCCC4)cc3C(=O)N([C@H](C)CO)C[C@@H]2C)cc1	2.86% (inactive)
O=C(CSc1nnc2ccccn12)c1ccccc1	8.56% (inactive)
COc1ccc2nc(SCC(=O)Nc3c(C)cc(C)cc3C)[nH]c2c1	-0.27% (inactive)
Cc1cc(OC(=O)c2ccccc2Cl)ccc1N1C(=O)CCC1=O	1.41% (inactive)
CCC(=O)Nc1ccc2c(c1)C(=O)N(C)[C@@H]1CC[C@@H](CC(=O)NCCc3ccccc3)O[C@H]1CO2	0.93% (inactive)
Cc1cnc(NC(=O)c2ccc(Cl)nc2)s1	12.4% (active)
O=C(Nc1ccccc1)N1CCN(Cc2nc3ccccc3c(=O)[nH]2)CC1	3.62% (inactive)

SMILES	activation
Cc1ccc(-c2cn3cc(C)ccc3n2)cc1	-15.8% (inactive)
COc1ccc(C(=O)Nc2sc(C)c(C)c2CN2CCOCC2)cc1	11.8% (active)
CC(C)CNc1cccc2c1S(=O)(=O)N[C@H](C)CO2	-0.06% (inactive)
CN1CCN(NC(=O)c2ccc(S(=O)(=O)N3CCCCCC3)cc2)CC1	-0.88% (inactive)
CC1(C)OC(=O)C2=C(CC(CCc3ccccc3)OC2c2ccc(Cl)cc2)O1 (stereo unspecified)	3.41% (inactive)
O=C(c1cc(COc2cccc(C(F)(F)F)c2)on1)N1CCSCC1	-1.54% (inactive)
O=C1CC[C@@H](COc2ccc3[nH]cc(-c4ccccc4)c3c2-c2ccccc2)N1	-0.08% (inactive)
c1ccc(CN=C2Nc3ccccc3CS2)nc1	15% (active)
Clc1ccc(Nc2nc(-c3cccs3)cs2)nc1	19.5% (active)
COC(=O)[C@]12C[C@H](CC(=O)NCc3ccccc3)C(=O)N(CCc3ccc(OC)c(OC)c3)C1=C[C@H](C(C)(C)C)O[C@@H]2C	0.98% (inactive)
O=C(Cc1ccccc1)Nc1ccc(C(=O)Nc2ccccc2C(=O)O)cc1	0.23% (inactive)
c1ccc(Nc2nc(-c3ccncc3)cs2)nc1	14.5% (active)
O=Cc1ccc(OCc2cn3ccccc3n2)cc1	12.9% (active)
COC(=O)c1cc(S(=O)(=O)N2CCN(C(=O)C3CCCO3)CC2)cn1C (stereo unspecified)	-0.48% (inactive)
Cc1cnc(NC(=O)c2ccccn2)s1	16.5% (active)
Cc1cnc(C(=O)N2CCCC(C(=O)c3ccc(C(F)(F)F)cc3)C2)cn1 (stereo unspecified)	19.4% (active)
O=C(NC1CCCCCC1)C1CCN(C(=O)c2ccc(Cl)cc2)CC1	-2.28% (inactive)
COc1ccc2nc3n(c(=O)c2c1)-c1ccc(Cl)cc1C(=O)NC3Cc1ccccc1 (stereo unspecified)	-2.62% (inactive)
COc1cccc(C(NC(C)=O)c2nc(-c3cnc4ccccc4c3)cs2)c1 (stereo unspecified)	-1% (inactive)
CCC1([N+](=O)[O-])COC(c2ccc(C(C)C)cc2)OC1 (stereo unspecified)	12.9% (active)
CCCCCCCCN1C(=O)[C@@H](CC(=O)N2CCN(C(=O)OCC)CC2)C[C@@]2(C(=O)OC)C1=C[C@H](C1CCCC1)O[C@@H]2C	-1.38% (inactive)
O=C(N[C@H](Cc1ccccc1)C(=O)N1CCCN(Cc2cccs2)CC1)[C@H]1O[C@@H](n2ccc(=O)[nH]c2=O)[C@H](O)[C@@H]1O	-0.37% (inactive)

SMILES	activation
Cc1ccsc1C(=O)NCCc1ccco1	8.62% (inactive)
Fc1ccccc1-c1cc2cc3c(cc2cn1)OCO3	16.3% (active)
O=[N+]([O-])c1cc2ccccc2nc1-c1ccccc1	4.98% (inactive)
CC1CCCN(c2ccc(C(=O)NCCc3ccccc3)cn2)C1 (stereo unspecified)	18.4% (active)
O=C1CN(C(=O)c2ccccc2F)C(c2ccc(F)cc2)c2cc(F)ccc2N1 (stereo unspecified)	-3.72% (inactive)
CC(C)(C)OC(=O)N(Cc1ccccc1)Cc1ccc(OCc2cccc(NC(=O)c3ccccc3)c2)cc1	3.23% (inactive)
CCNC(=O)C1(C)CCN(C(=O)c2ccccc2)C1 (stereo unspecified)	2.75% (inactive)
Cc1ccc(N/C=C/C(=O)c2ccccc2)cc1C	19.8% (active)
Cc1ccccc1N1CCN(CCCN2C(=O)C3CCCCN3C2=O)CC1 (stereo unspecified)	2.03% (inactive)
CC(=O)N1Cc2cc(C(=O)NCc3cccc(F)c3)nc(-c3cccc(C4=CCCC4)c3)c2[C@H]1CCO	-1.83% (inactive)
c1cnc(N2CCN(c3ccc4ccccc4n3)CC2)nc1	13.8% (active)
Cc1ccc(/C=N/NC(=O)COc2ccccc2-c2ccccc2)cc1	-6.53% (inactive)
CCOC(=O)[C@]12CCCC3=C1N(CCC3)C(=O)[C@@H](CC(=O)NCC13CC4CC(CC(C4)C1)C3)C2	0.11% (inactive)
CCOC(=O)CNC(=O)N(C)[C@H]1C[C@H]2c3[nH]c4c(-c5ccc6c(c5)OCO6)cccc4c3CCN2C(=O)[C@H]1[C@H](C)O	-1.8% (inactive)
COC(=O)C1=C(C)N(Cc2cccc(C(F)(F)F)c2)C(=NCc2cccc(C(F)(F)F)c2)NC1c1ccccc1C(F)(F)F (stereo unspecified)	0.13% (inactive)
CC[C@@H](CCC(=O)N(c1ccccc1)c1ccccc1)C1CC1	0.58% (inactive)
CCn1c(C)nc2cc(C(=O)NNS(=O)(=O)c3ccc(C)cc3C)ccc21	-0.8% (inactive)
CCCNC(=O)C1CC(=O)N(c2ccc(OCC(=O)Nc3cccc(C)c3C)cc2)C1 (stereo unspecified)	0.77% (inactive)
Cc1cccc(N2O[C@H]3C=CC2CCCC3)n1	-0.73% (inactive)
O=C(NCCc1ccccc1)c1ccc(NC2=NC3CS(=O)(=O)CC3S2)cc1 (stereo unspecified)	-1.54% (inactive)
